Measurements reported in the supplement of paper PMC11732987, “Enantioselective OTUD7B fragment discovery through chemoproteomics screening and high-throughput optimisation” (Communications Chemistry, 2025).

Tests used:
Assay in all cases: log2 ratio of Biotin-Ahx-Ub-VS probe labelling (fragment/DMSO); higher = less target engagement (more negative = stronger competition), active = hit call of the paper (q ≤ 0.05, log2 ratio ≤ -1)
Conditions in all cases: compound concentration: 200 uM; treatment time: 3 h
USP19 = target: T1, USP19 (UniProt O94966)
T1 sequence (whole entry): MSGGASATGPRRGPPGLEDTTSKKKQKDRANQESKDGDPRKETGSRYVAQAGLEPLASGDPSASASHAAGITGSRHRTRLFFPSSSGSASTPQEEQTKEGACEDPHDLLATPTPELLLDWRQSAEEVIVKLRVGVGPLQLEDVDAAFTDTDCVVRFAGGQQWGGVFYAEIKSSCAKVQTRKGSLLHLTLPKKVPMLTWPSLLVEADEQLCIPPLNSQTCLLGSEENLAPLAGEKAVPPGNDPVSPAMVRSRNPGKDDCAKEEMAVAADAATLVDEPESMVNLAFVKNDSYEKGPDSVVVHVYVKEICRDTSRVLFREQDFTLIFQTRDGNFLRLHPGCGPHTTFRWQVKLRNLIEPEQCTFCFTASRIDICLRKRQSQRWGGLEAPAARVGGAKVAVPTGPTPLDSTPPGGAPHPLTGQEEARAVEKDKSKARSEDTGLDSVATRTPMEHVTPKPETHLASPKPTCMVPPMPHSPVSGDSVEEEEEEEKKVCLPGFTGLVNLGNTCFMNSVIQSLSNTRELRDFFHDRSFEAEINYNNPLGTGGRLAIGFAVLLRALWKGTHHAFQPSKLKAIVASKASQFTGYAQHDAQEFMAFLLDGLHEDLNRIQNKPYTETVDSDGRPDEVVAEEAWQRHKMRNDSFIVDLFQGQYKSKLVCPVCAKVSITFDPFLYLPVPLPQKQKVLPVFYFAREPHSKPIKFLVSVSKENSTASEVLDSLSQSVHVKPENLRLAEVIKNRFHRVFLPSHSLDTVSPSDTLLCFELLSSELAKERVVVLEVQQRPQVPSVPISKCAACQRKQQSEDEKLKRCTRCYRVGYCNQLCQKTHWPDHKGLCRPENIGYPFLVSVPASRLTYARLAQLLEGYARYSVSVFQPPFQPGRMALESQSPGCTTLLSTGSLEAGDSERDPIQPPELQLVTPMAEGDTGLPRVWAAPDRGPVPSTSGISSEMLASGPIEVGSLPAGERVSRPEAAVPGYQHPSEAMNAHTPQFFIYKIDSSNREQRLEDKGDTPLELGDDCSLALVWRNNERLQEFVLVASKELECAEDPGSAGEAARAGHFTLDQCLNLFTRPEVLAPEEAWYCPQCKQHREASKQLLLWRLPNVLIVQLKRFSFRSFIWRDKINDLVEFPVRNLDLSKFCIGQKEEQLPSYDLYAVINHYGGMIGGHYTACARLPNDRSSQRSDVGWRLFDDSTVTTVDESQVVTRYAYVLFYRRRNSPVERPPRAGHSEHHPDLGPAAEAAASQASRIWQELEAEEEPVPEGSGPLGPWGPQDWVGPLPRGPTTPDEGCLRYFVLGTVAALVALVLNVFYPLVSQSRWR
Method in brief: (§1)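 HEK293T lysate (495 µg per sample, in Tris/CHAPS/IGEPAL buffer with protease inhibitors) was treated in triplicate with fragment at 200 µM or with DMSO for 3 h. It was then treated with Biotin-Ahx-Ub-VS (0.5 µM final) for 1 h. Labelled DUBs were NeutrAvidin-enriched, digested with LysC and trypsin, and run by diaPASEF LC-MS/MS. Spectronaut label-free quantities were global-median-normalised. Values are average log2 ratios fragment/DMSO by unpaired t-test, using proteins with ≥2 unique peptides.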

USP22 = target: T2, USP22 (UniProt Q9UPT9)
T2 sequence (whole entry): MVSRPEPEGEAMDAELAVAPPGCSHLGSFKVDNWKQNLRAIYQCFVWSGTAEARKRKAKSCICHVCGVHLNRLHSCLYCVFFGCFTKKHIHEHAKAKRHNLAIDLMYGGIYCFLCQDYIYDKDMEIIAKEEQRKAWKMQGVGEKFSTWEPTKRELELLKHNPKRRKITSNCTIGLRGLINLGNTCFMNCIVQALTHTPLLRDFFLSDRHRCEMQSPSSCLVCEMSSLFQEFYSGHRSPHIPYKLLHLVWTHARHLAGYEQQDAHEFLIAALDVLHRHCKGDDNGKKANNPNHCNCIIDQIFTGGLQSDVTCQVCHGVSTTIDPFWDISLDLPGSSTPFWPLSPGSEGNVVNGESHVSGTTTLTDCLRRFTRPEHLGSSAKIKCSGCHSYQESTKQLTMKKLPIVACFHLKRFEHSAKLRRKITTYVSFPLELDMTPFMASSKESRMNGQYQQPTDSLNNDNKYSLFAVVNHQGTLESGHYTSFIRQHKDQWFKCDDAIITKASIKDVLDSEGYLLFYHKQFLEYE
Method in brief: as §1

USP24 = USP24 (UniProt Q9UPU5)
Sequence of USP24 (Q9UPU5 whole entry): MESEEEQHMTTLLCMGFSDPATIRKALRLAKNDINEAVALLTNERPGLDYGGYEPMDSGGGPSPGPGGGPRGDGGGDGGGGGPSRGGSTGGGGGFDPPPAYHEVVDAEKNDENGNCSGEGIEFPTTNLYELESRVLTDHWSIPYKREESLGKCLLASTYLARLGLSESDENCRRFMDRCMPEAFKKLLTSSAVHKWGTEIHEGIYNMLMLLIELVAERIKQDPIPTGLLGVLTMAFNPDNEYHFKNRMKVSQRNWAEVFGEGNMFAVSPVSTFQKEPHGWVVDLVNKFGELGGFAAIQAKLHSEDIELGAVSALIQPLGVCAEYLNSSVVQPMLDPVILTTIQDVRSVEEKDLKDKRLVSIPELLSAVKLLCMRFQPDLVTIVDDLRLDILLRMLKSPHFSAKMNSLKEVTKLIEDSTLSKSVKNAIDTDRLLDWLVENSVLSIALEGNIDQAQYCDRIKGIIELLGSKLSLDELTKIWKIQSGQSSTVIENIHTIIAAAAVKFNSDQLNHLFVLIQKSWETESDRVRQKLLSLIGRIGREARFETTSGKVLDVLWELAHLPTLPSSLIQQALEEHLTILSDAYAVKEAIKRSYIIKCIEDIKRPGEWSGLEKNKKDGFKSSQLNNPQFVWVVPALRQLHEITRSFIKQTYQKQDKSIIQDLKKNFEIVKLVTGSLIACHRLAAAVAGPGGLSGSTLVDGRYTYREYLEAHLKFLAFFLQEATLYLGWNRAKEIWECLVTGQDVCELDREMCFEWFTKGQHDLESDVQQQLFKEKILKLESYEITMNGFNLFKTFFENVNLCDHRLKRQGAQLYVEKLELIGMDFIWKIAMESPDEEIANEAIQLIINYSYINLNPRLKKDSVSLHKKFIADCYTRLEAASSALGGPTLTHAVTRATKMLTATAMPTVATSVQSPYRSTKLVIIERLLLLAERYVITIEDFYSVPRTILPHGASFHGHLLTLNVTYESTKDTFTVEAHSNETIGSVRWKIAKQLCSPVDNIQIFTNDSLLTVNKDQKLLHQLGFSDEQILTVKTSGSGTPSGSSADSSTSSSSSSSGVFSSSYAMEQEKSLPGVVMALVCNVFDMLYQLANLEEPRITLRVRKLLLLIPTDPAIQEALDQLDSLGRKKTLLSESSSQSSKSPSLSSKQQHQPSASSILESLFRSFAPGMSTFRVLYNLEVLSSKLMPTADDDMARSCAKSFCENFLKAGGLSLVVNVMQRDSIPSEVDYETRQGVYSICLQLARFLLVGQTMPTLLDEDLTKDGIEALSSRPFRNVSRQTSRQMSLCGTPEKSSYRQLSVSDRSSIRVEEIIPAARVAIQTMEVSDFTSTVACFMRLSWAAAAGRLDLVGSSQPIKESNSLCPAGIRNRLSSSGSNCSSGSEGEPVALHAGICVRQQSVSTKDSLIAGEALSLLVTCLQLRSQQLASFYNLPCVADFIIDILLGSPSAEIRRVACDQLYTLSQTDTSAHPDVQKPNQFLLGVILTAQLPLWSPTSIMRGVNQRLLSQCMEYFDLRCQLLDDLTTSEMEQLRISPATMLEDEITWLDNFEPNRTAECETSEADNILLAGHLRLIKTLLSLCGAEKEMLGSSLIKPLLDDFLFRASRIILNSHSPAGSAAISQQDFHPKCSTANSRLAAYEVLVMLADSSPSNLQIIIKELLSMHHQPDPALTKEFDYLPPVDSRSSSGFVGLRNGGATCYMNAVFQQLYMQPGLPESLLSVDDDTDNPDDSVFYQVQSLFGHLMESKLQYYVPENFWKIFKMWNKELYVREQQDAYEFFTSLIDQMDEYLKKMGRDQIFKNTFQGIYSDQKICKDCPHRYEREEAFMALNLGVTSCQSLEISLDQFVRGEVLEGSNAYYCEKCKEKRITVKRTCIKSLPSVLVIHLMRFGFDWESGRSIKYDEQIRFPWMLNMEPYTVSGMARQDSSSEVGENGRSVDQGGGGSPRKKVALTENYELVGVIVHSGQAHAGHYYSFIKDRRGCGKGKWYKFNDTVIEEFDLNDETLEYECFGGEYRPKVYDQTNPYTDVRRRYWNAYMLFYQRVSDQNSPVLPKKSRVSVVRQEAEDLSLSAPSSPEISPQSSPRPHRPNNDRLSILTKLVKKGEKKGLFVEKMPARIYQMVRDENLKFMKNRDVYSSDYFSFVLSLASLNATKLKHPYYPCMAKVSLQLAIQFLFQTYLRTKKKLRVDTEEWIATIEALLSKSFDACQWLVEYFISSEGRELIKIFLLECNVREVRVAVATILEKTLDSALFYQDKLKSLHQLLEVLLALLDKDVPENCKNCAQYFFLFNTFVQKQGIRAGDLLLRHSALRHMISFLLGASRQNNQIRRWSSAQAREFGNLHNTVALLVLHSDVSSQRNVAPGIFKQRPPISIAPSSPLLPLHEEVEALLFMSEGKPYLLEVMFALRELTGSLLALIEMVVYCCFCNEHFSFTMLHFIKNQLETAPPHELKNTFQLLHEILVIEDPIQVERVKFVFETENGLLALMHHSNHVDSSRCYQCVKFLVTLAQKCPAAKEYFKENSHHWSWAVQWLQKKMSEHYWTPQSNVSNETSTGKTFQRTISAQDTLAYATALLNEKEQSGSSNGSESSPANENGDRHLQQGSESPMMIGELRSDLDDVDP
Method in brief: as §1

USP25 = target: T3, USP25 (UniProt Q9UHP3)
T3 sequence (whole entry): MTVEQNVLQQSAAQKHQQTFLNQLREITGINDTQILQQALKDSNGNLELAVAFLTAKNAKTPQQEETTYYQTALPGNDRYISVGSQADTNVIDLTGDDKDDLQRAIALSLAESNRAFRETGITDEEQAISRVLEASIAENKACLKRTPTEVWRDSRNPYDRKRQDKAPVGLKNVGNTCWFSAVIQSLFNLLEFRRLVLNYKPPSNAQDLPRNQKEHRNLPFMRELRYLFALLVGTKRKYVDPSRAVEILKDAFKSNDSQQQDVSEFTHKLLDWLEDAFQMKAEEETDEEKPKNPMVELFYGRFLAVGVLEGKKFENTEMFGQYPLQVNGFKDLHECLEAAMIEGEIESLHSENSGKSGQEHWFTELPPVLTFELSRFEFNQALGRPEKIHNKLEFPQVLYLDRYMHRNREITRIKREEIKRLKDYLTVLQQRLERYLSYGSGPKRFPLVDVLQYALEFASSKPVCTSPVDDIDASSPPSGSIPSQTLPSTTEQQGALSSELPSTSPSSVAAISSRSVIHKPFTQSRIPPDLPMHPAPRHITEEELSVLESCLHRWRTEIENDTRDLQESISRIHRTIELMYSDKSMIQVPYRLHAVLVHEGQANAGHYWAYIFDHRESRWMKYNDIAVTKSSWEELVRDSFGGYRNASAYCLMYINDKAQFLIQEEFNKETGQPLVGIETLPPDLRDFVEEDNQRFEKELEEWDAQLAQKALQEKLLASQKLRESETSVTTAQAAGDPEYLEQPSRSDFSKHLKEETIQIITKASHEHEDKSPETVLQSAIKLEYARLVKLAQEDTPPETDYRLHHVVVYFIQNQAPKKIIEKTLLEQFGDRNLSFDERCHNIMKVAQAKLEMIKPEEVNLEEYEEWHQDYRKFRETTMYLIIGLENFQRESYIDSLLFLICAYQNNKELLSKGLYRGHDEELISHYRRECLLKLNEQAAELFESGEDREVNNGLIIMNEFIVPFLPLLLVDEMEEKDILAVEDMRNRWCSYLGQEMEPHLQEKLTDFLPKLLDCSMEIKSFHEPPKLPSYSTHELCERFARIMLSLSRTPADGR
Method in brief: as §1

USP28 = target: T4, USP28 (UniProt Q96RU2)
T4 sequence (whole entry): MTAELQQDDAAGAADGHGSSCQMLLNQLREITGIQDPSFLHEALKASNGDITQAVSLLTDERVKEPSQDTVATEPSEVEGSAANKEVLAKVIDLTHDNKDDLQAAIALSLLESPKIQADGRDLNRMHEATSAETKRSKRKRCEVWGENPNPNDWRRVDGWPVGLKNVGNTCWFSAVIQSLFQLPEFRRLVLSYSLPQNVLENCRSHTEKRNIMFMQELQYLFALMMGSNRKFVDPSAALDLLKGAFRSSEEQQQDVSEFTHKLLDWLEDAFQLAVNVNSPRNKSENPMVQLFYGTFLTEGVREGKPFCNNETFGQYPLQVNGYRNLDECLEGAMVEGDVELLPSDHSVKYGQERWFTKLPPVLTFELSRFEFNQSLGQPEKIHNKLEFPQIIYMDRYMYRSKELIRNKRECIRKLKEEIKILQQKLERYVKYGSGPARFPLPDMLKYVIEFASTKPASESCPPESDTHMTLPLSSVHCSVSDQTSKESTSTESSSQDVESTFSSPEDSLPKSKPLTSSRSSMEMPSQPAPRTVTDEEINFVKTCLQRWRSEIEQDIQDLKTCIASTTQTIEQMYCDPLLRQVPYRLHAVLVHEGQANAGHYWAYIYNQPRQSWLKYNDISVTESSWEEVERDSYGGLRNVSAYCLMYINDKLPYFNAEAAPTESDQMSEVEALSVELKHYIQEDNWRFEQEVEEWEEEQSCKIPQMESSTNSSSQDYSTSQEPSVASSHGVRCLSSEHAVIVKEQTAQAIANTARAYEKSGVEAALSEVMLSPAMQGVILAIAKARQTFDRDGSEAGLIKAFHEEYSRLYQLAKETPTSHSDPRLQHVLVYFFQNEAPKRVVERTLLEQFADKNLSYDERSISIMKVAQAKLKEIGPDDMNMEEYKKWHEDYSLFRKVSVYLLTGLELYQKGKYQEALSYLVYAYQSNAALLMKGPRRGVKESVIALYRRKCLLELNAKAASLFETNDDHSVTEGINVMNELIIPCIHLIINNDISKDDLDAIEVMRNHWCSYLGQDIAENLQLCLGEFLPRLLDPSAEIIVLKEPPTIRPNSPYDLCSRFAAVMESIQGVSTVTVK
Method in brief: as §1

Measured: log2 ratio of Biotin-Ahx-Ub-VS probe labelling

COc1cccc(CN(C)C(=O)CCl)c1
inactive: USP19 -0.352 | USP22 -0.426 | USP24 -0.497 | USP25 -0.669 | USP28 -0.772
